# Bioassay records deposited in PubChem by Sanford-Burnham Center for Chemical Genomics.
# MLLE-PAM2 inh = inhibitors of microRNA-mediated deadenylation, human PABP1 MLLE binding. inhibition, % at 20 µM. P11940. hit rate 0.36% among 360,000. GST-MLLE / FITC-PAM2 fluorescence polarization; in the data active means inhibition above about 35%, passing the limit was not always enough;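 further: plate controls were DMSO wells with GST-MLLE for no effect and wells lacking GST-MLLE protein for full effect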
# Target sequence (P11940 whole entry, looked up): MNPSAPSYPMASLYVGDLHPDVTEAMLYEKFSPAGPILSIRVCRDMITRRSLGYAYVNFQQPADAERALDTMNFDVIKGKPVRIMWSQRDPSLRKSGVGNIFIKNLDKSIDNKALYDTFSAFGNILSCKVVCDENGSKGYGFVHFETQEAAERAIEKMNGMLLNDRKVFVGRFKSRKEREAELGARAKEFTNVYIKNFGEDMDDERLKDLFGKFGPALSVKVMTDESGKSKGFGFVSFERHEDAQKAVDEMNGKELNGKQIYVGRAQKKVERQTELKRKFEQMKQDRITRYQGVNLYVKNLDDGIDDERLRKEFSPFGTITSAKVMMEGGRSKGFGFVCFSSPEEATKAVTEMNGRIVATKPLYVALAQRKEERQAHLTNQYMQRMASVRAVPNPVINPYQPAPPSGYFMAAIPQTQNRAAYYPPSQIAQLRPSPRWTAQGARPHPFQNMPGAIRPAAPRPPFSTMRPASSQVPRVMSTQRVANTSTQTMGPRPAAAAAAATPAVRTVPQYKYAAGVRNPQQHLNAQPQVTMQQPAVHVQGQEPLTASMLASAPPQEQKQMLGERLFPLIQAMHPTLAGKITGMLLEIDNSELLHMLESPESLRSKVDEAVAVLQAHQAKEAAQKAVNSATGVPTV
# A3G deaminase = inhibitors of human APOBEC3G DNA deaminase; inhibition, % at 20 µM; hit rate 0.28% among 330,000; recombinant A3G, ssDNA deamination FAM/TAMRA fluorescence; Q9HC16;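 active means inhibition of at least 40% at 20 µM, with no more than 30% in the related APOBEC3A deaminase screen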;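 further: plate controls were DMSO wells with A3G for no effect and wells lacking A3G enzyme for full effect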
# PHOSPHO1 inh = blocks human PHOSPHO1 phosphatase activity | Q8TCT1 | hit rate 1.1% among 290,000 | AID 1565 | recombinant PHOSPHO1, absorbance phosphatase assay | inhibition, % at 13.3 µM; in the data active means inhibition above about 60%
# PABP FP inh = blocks human PABP binding to poly(A) RNA | hit rate 1% among 290,000 | calls only at 35 µM | P11940 | fluorescence polarization | AID 2014;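 further: calls also rest on retests at 20 µM and on dose response follow-up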
# eIF4H FP inh = inhibitors of RNA binding by human eIF4H; eIF4H fluorescence polarization binding assay; inhibition, % at 35 µM; hit rate 0.94% among 290,000;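 further: calls also rest on retests at 20 µM and on dose response follow-up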
# A3A deaminase = human APOBEC3A DNA deaminase inhibition. P31941. recombinant A3A, FAM/TAMRA ssDNA deamination fluorescence. inhibition, % at 20 µM. hit rate 0.41% among 330,000;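 active means at least 40% inhibition at 20 µM here, with at most 30% in a related deaminase screen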;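 further: plate controls were A3A with DMSO for no effect and wells lacking A3A enzyme for full effect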
# * marks the source's active call; other numbers are inactive results; i = inactive; ? = inconclusive; / = not tested or not shown; + = active, no number. In the library only some 2.6% were active in any assay of this set; here they are far more common. Unless noted, how the calls were made is not given here.
SMILES,MLLE-PAM2 inh,A3G deaminase,PHOSPHO1 inh,PABP FP inh,eIF4H FP inh,A3A deaminase
O=C(CSc1nc2cc(S(=O)(=O)N3CCOCC3)ccc2o1)NC1CCCc2ccccc21 (stereo unspecified),25,31,76*,i,-7,0
COc1ccc(C2C(C(C)=O)=C(C)N=c3s/c(=C\c4cc(C)n(C)c4C)c(=O)n32)c(OC)c1 (stereo unspecified),49,-14,71*,?,?,-6
O=c1[nH]c2cc3ccccc3cc2nc1C(F)(F)F,41*,-16,-13,i,38,-6
CCOc1ccc(-n2c(SCc3cc(=O)oc4cc(C)ccc34)nnc2-c2cccnc2)cc1,-44,-9,4,i,-2,2
COc1ccc(/C=C/C(=O)OCc2cc(=O)n3c(n2)sc2ccccc23)cc1,17,-5,3,i,-7,0
O=C(Nc1c(F)c(F)c(F)c(F)c1F)c1ccc(Br)o1,-19,/,/,/,/,/
Cc1ccc(Cl)cc1N1C(=O)CC(Sc2ncccn2)C1=O (stereo unspecified),42*,-4,14,i,-4,-2
CCOc1ccc2c(c1)-c1c(ssc1=S)C(C)(C)N2C,23,-2,70*,i,-2,-2
O=C(CSc1nc2scc(-c3ccco3)c2c(=O)n1-c1ccccc1)N1CCOCC1,2,-4,-7,i,50,4
COc1ccc(CCNCc2ccc(OCC(=O)N3CCCCC3)c(OC)c2)cc1OC,20,-9,42,i,-4,0
CC1CCCCN1CC(=O)Nc1sccc1C#N (stereo unspecified),-22,-7,6,+,75*,4
Cc1ccc(NCc2nc3ccccc3n2C)cc1,9,-6,21,i,-1,-1
Cc1ccc(C2CC(c3ccccc3)=NN2C(=S)Nc2ccccc2)o1 (stereo unspecified),-42,11,88*,i,8,-2
CSc1cccc(NC(=S)N2CCC(N(C)C3CCCC3)CC2)c1,-40,-6,-13,+,2.1*,-3
Cc1ccsc1/C=N/n1c(-c2ccccc2)n[nH]c1=S,-17,32,-13,i,-1,-2
COc1ccc(C2(CNC(=O)Cc3ccccc3)CCCC2)cc1OC,4,-3,65*,i,-12,-2
CCOC(=O)N1CCC(N(CCN(C)C)C(=S)Nc2ccccc2OCC)CC1,22,-8,16,+,+,-1
O=C(CSc1nnc(-c2cccnc2)o1)Nc1ccccc1F,44*,-5,/,/,/,-2
O=S(=O)(c1cccc(C(F)(F)F)c1)N1CCN(S(=O)(=O)c2ccc3c(c2)OCCO3)CC1,6,-6,/,/,/,-1
CCCN(CC(=O)Nc1ccccc1C)C(=O)COc1c(C)cccc1C,-2,-1,/,/,/,-3
N#CC1=C(N)C(C#N)(C#N)C(c2ccc[nH]2)C2CCCC=C12 (stereo unspecified),-21,-4,-17,?,?,-4
CCN1CCc2nc3sc(C(=O)N4CCc5ccccc5C4)c(N)c3cc2C1,-27,3,13,+,98*,0
COc1ccc(C(=O)Nc2nnc(-c3ccco3)s2)cc1,-7,-1,73*,i,34,-1
Cc1cccc(OCCCC(=O)NNC(=O)CCN2CCN(c3ccccc3)CC2)c1,-5,-10,/,/,/,2
Cc1ccc([C@H]2N[C@]3(CCCN(Cc4ccc(Br)cc4)C3=O)[C@H]3C(=O)N(Cc4ccccc4)C(=O)[C@@H]23)cc1,-5,/,/,/,/,/
SMILES,MLLE-PAM2 inh,A3G deaminase,PHOSPHO1 inh,PABP FP inh,eIF4H FP inh,A3A deaminase
Cc1cccc(Nc2nc(-c3ccccn3)cs2)n1,9,-7,71*,i,6,-3
Nc1nc(-c2cc(O)ccc2[N+](=O)[O-])cc(-c2ccccc2)c1[N+](=O)[O-],-17,33,29,+,98*,25
COc1ccc(S(=O)(=O)NCc2ccc(C(=O)NCCN(C)Cc3ccccc3)cc2)cc1,7,/,/,/,/,/
Cc1cc(NC(=O)Nc2cc(C)nn2-c2ccccc2)n(-c2ccccc2)n1,4,-5,-7,i,-2,-3
C=CCn1c(SCC(=O)NC(=O)NCc2ccco2)nc2sc(CC)cc2c1=O,-16,10,45,+,84*,21
Cc1cc(=O)c2cc3nc(-c4cccnc4)oc3c(Br)c2o1,/,20,24,+,97*,25
Cn1c(=O)oc2cc(S(=O)(=O)Nc3cccc4c3CCCC4)ccc21,-7,-3,-20,+,62*,-1
CC1CCCC(C)N1C(=O)COC(=O)CSc1ccc([N+](=O)[O-])cc1 (stereo unspecified),21,-3,/,/,/,-4
Cc1ccc(OCC(=O)OC(C)CN2CCCCC2)cc1 (stereo unspecified),-2,-4,27,i,1,-5
O=C(C1CCN(S(=O)(=O)N2CCC3(CC2)OCCO3)CC1)N1CCN(Cc2ccccc2)CC1,-1,-2,64*,i,-4,-2
Cc1ccc(N2C(=O)C(F)(F)C2c2ccccc2)cc1 (stereo unspecified),-16,-8,20,i,11,2
CCNc1nc(SCC(N)=O)nc2sc3c(c12)CCN(C)C3,37,0,-8,+,98,1
CN(C)c1ccc(Cl)cc1N,-1,-9,39,i,69*,-2
CCOC(=O)SC1=N/C(=C\c2ccc(N(C)C)cc2)C(=O)S1,-124,-7,7,+,111*,-4
CCOC(=O)c1sc(N=NC2=C(O)CC(C)(C)CC2=O)c(C(=O)OCC)c1C,49,-3,48,i,60*,0
O=C1C2Sc3[nH]c(=O)sc3C(c3ccccc3)C2C(=O)N1c1ccccc1 (stereo unspecified),21,-6,48,i,9,-3
S=c1[nH]nc(-c2ccco2)n1-c1ccccc1Cl,-33,42*,-75,i,-5,-1
CCN(CC)c1ccc(C=Nc2ccc(OC)c(S(=O)(=O)N3CCOCC3)c2)c(O)c1,-6,-1,/,/,/,1
Cc1ccc(N(C)C(=O)CCS(=O)(=O)c2ccc3c(c2)oc(=O)n3C)cc1,5,-5,24,i,10,-1
CCn1c(C)nc2cc(S(=O)(=O)C(F)F)ccc21,-6,16,23,i,-4,6
COc1ccc(C2CC(=O)N3CN(Cc4ccco4)CSC3=C2C#N)cc1 (stereo unspecified),-4,-3,58,i,-2,-1
Cc1nn(C)cc1S(=O)(=O)N1CCN(Cc2ccccc2Cl)CC1,-18,-5,27,i,-3,-2
CC1CCC2(CC1)NC(=O)N(CC(=O)N1CCN(C(=O)c3ccco3)CC1)C2=O (stereo unspecified),-14,14,/,/,/,10
O=C(Nc1ccccc1)c1cc(C2COCCN2C(=O)C2CC2)on1 (stereo unspecified),7,/,/,/,/,/
Cc1c(C(C)(C)C)c(C=S)n2ccccc12,29,-10,93*,+,77*,-3
COc1cc(/C=C2\N=C3CCCCCN3C2=O)ccc1O,-92,1,67*,i,100,-2
CCn1c(SCC(=O)N2CCOCC2)nnc1C(C)NC(=O)c1ccccc1 (stereo unspecified),3,3,63*,i,-3,4
COc1ccccc1-c1sc2ccccc2c1C#Cc1ccc(N(C)C)cc1,-10,-10,/,/,/,-6
